SRC3 TRFRET art: counter-screen for PPARgamma SRC-3 recruitment agonists: TR-FRET artefact | TR-FRET ratio at 8 µM | 99,000 compounds, 0.39% hits | AID 1048 | PPARgamma/SRC-3 format; active compounds read high; in the data active = TR-FRET ratio above about 2000
PPARg SRC2 recr: agonists of SRC-2 recruitment by human PPARgamma; P37231; PPARgamma LBD-SRC-2 recruitment, biochemical; activation, % at 8 µM; 200,000 compounds, 0.34% hits;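 also: 0% = vehicle and 100% = reference agonist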
Target sequence (P37231 whole entry, looked up, the tested form may be a part): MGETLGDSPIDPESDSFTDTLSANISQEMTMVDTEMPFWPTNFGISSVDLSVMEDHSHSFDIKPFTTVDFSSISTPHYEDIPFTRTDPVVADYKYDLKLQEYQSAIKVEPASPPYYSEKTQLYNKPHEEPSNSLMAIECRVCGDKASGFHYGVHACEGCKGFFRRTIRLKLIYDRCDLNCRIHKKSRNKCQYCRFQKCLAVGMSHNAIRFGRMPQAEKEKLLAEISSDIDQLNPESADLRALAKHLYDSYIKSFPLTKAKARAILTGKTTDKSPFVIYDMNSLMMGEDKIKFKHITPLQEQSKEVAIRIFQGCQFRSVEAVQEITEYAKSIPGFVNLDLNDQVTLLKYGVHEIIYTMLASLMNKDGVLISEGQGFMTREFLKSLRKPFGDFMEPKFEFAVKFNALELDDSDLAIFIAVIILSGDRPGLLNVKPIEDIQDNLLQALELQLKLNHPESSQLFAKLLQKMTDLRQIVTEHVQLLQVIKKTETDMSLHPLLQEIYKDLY
PPARg SRC1 recr: PPARgamma-driven SRC-1 recruitment agonism. P37231. PPARgamma-SRC-1 coactivator recruitment biochemical assay. activation, % at 8 µM. 200,000 compounds, 0.41% hits. AID 631; in the data active = activation above about 19%;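 also: 0% = DMSO and 100% = reference agonist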
PPARg SRC3 recr: promotes SRC-3 coactivator recruitment by human PPARgamma; biochemical PPARgamma/SRC-3 coactivator recruitment assay; activation, % at 8 µM; 200,000 compounds, 0.26% hits; AID 731; in the data active = activation above about 23%;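 also: 0% = DMSO and 100% = reference agonist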
TR-FRET SRC-2 ct: flags TR-FRET format artefacts in PPARgamma SRC-2 recruitment agonist screen. TR-FRET artefact counter-screen; active compounds read high. TR-FRET ratio at 8 µM. 200,000 compounds, 0.4% hits; in the data active = TR-FRET ratio above about 2000
SRC1 TRFRET art: flags TR-FRET format artefacts in PPARgamma SRC-1 recruitment agonist screen; TR-FRET detection artefact counter-screen, emission ratio; active compounds read high; TR-FRET ratio at 8 µM; 99,000 compounds, 0.34% hits; AID 1051; in the data active = TR-FRET ratio above about 2300
PPARg SRC2 ag: human PPARgamma SRC-2 recruitment agonism, confirmation; AID 1297; activation, % at 8 µM; biochemical SRC-2 recruitment by PPARgamma; 790 compounds, 52% hits; shares compounds with PPARg SRC3 recr;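 also: 0% = vehicle alone and 100% = reference agonist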
PPARg SRC1 ag: confirmation of agonists of SRC-1 recruitment by human PPARgamma; 790 compounds, 43% hits; shares compounds with PPARg SRC3 recr; activation, % at 8 µM; PPARgamma–SRC-1 coactivator recruitment biochemical assay; in the data active = activation above about 20%;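 also: 0% = vehicle wells and 100% = reference agonist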
PPARg SRC3 conf: confirmation of agonists of SRC-3 recruitment by human PPARgamma. shares compounds with PPARg SRC3 recr. biochemical PPARgamma-SRC-3 coactivator recruitment, agonist mode. activation, % at 8 µM. 790 compounds, 29% hits; in the data active = activation above about 24%;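 also: 0% = vehicle wells and 100% = reference agonist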
Active calls of the source: *. Rows were chosen to be rich in hits. Some 0.9% of all compounds tested hit in one or more screens of this group. Rule as the data show it, unless noted: active = activation above about 22%; inactive = the rest.

`Cc1ccc(C2CC(c3ccccc3)=NN2C(=S)Nc2ccccc2)o1` (stereo not given) gave PPARg SRC2 recr 5, PPARg SRC1 recr 11, PPARg SRC3 recr 10 and TR-FRET SRC-2 ct 1587.
Screening O=C(Nc1nnc(-c2ccco2)s1)C1CCN(S(=O)(=O)c2ccc(Cl)cc2)CC1 returned PPARg SRC2 recr 20, PPARg SRC1 recr 34*, PPARg SRC3 recr 36*, TR-FRET SRC-2 ct 1816, PPARg SRC2 ag 24*, PPARg SRC1 ag 20 and PPARg SRC3 conf 14.
`CN(Cc1ccccc1)C(=O)CSc1cc(=O)n(C)c2ccccc12` gave SRC3 TRFRET art 2514*, PPARg SRC2 recr 17, PPARg SRC1 recr 46*, PPARg SRC3 recr 31*, TR-FRET SRC-2 ct 2656*, SRC1 TRFRET art 3203*, PPARg SRC2 ag 32*, PPARg SRC1 ag 22* and PPARg SRC3 conf 24*.
Cc1ccc(NC(=O)CN2C(=O)N/C(=C/c3cc(C)n(-c4ccc(C(=O)O)cc4)c3C)C2=O)cc1 was read as SRC3 TRFRET art 1621, PPARg SRC2 recr 5, PPARg SRC1 recr -2, PPARg SRC3 recr 1, TR-FRET SRC-2 ct 1549 and SRC1 TRFRET art 1781.
Screening Cc1cc(NC(=O)COC(=O)C2CCC(=O)N2)c([N+](=O)[O-])cc1C (stereo not given) returned SRC3 TRFRET art 1310, PPARg SRC2 recr 3, PPARg SRC1 recr 0, PPARg SRC3 recr -2, TR-FRET SRC-2 ct 1427 and SRC1 TRFRET art 1801.
Screening CCOC(=O)CSc1nnc(NCC(=O)OC(C)C)c(=O)[nH]1 returned PPARg SRC2 recr 7, PPARg SRC1 recr 7, PPARg SRC3 recr 7 and TR-FRET SRC-2 ct 1728.
For CCCCc1cc(=O)oc2cc(O)cc(O)c12 the results were SRC3 TRFRET art 2006, PPARg SRC2 recr 20, PPARg SRC1 recr 28*, PPARg SRC3 recr 13, TR-FRET SRC-2 ct 2054*, SRC1 TRFRET art 2687*, PPARg SRC2 ag 13, PPARg SRC1 ag 9 and PPARg SRC3 conf 11.
COCCCNc1nc(SCc2ccccc2)nc2sc3c(c12)CCC3 was read as PPARg SRC2 recr -6, PPARg SRC1 recr 2, PPARg SRC3 recr 5 and TR-FRET SRC-2 ct 1553.
For COc1cc(CCC(=O)N2CCN(c3ncccn3)CC2)cc(OC)c1OC the results were SRC3 TRFRET art 1382, PPARg SRC2 recr 10, PPARg SRC1 recr -12, PPARg SRC3 recr 5, TR-FRET SRC-2 ct 1459 and SRC1 TRFRET art 1861.
Screening CC(=O)N1N=C(c2ccc(Br)cc2)CC1c1cn(C)c2ccccc12 (stereo not given) returned SRC3 TRFRET art 2275*, PPARg SRC2 recr 28*, PPARg SRC1 recr 24*, PPARg SRC3 recr 20, TR-FRET SRC-2 ct 2079*, SRC1 TRFRET art 2488*, PPARg SRC2 ag 36*, PPARg SRC1 ag 34* and PPARg SRC3 conf 24.
CCOC(=O)C1=C(C)OC(N)=C(C#N)C1c1cc2cc(C)ccc2nc1N1CCCCC1 (stereo not given) was read as PPARg SRC2 recr 40*, PPARg SRC1 recr 38*, PPARg SRC3 recr 62*, TR-FRET SRC-2 ct 2305*, PPARg SRC2 ag 62*, PPARg SRC1 ag 44* and PPARg SRC3 conf 42*.
Screening O=C(NCCc1ccc(Cl)cc1)C1CCC(CNc2c(N3CCCCC3)c(=O)c2=O)CC1 (stereo not given) returned SRC3 TRFRET art 1598, PPARg SRC2 recr 14, PPARg SRC1 recr 3, PPARg SRC3 recr 5, TR-FRET SRC-2 ct 1577 and SRC1 TRFRET art 1916.
`O=C(Nc1nc2c(ccc3ccccc32)s1)c1cc([N+](=O)[O-])ccc1N1CCOCC1` gave SRC3 TRFRET art 1643, PPARg SRC2 recr -8, PPARg SRC1 recr 4, PPARg SRC3 recr -1, TR-FRET SRC-2 ct 1851 and SRC1 TRFRET art 2030.
Screening Cc1oc(-c2cccc(Cl)c2)nc1CN1CCC(C(=O)N2CCN(c3ccccc3F)CC2)CC1 returned SRC3 TRFRET art 1480, PPARg SRC2 recr 1, PPARg SRC1 recr 12, PPARg SRC3 recr 6, TR-FRET SRC-2 ct 1765 and SRC1 TRFRET art 2346*.
CCOc1cccc(C2C(C(=O)c3ccc(C)o3)=C(O)C(=O)N2c2nccs2)c1 (stereo not given) was read as PPARg SRC2 recr 27*, PPARg SRC1 recr 22*, PPARg SRC3 recr 22, TR-FRET SRC-2 ct 2000*, PPARg SRC2 ag 13, PPARg SRC1 ag 8 and PPARg SRC3 conf 8.
Screening CCOc1ccc(N/C=C/C(=O)c2ccc(C)cc2)c([N+](=O)[O-])c1 returned PPARg SRC2 recr 13, PPARg SRC1 recr 24*, PPARg SRC3 recr 19, TR-FRET SRC-2 ct 1659, PPARg SRC2 ag 3, PPARg SRC1 ag 2 and PPARg SRC3 conf -4.
O=c1oc2cc(O)ccc2c2ccccc12 was read as PPARg SRC2 recr 47*, PPARg SRC1 recr 28*, PPARg SRC3 recr 60*, TR-FRET SRC-2 ct 2392*, PPARg SRC2 ag 30*, PPARg SRC1 ag 17 and PPARg SRC3 conf 22.
Screening CCOC(=O)CSc1cc(=O)n(C)c2cc(Cl)ccc12 returned PPARg SRC2 recr 68*, PPARg SRC1 recr 77*, PPARg SRC3 recr 97*, TR-FRET SRC-2 ct 3535*, PPARg SRC2 ag 43*, PPARg SRC1 ag 26* and PPARg SRC3 conf 28*.
Screening CN1/C(=C\C=N\O)C(C)(C)c2ccccc21 returned SRC3 TRFRET art 1499, PPARg SRC2 recr 1, PPARg SRC1 recr -3, PPARg SRC3 recr -1, TR-FRET SRC-2 ct 1498 and SRC1 TRFRET art 1991.
`O=C(COC(=O)c1ccc(-c2nnc(-c3ccccc3)o2)cc1)c1ccccc1` gave SRC3 TRFRET art 1850, PPARg SRC2 recr 15, PPARg SRC1 recr 5, PPARg SRC3 recr 3, TR-FRET SRC-2 ct 2098* and SRC1 TRFRET art 2073.
CCOC(=O)CCC(NC(=O)c1ccc(NCN2C(=O)c3ccccc3C2=O)cc1)C(=O)OCC (stereo not given) was read as PPARg SRC2 recr 10, PPARg SRC1 recr 29*, PPARg SRC3 recr 22, TR-FRET SRC-2 ct 1572, PPARg SRC2 ag 14, PPARg SRC1 ag 28* and PPARg SRC3 conf 21.
Screening Cc1c(NC(=O)CC2NC(=O)NC2=O)c(=O)n(-c2ccccc2)n1C (stereo not given) returned SRC3 TRFRET art 1681, PPARg SRC2 recr 10, PPARg SRC1 recr 8, PPARg SRC3 recr 4, TR-FRET SRC-2 ct 1715 and SRC1 TRFRET art 1805.
`O=C(c1ccco1)N1N=C(c2ccc(Br)cc2)CC1(O)C(F)(F)F` (stereo not given) gave SRC3 TRFRET art 1800, PPARg SRC2 recr 15, PPARg SRC1 recr 23*, PPARg SRC3 recr 13, TR-FRET SRC-2 ct 2022*, SRC1 TRFRET art 2287, PPARg SRC2 ag 15, PPARg SRC1 ag 14 and PPARg SRC3 conf 13.
